In ChEMBL document CHEMBL1157539, “Thousands of chemical starting points for antimalarial lead identification” (Nature, 2010):

Columns and labels:
Format in all cases: functional
[1] = system: Plasmodium falciparum; experiment: GSK_TCMDC: Inhibition of Plasmodium falciparum 3D7 in whole red blood cells, using parasite LDH activity as an index of growth. Test compounds present at 2uM
[2] = system: Plasmodium falciparum; experiment: GSK_TCMDC: Inhibition of Plasmodium falciparum Dd2 in whole red blood cells, using parasite LDH activity as an index of growth. Test compounds present at 2uM
[3] = system: HepG2; experiment: GSK_TCMDC: Percent inhibition of human HepG2 cell line. Test compounds present at 10uM.

Row | Compound | Inhibition [1] | Inhibition [2] | Inhibition [3]
1 | N#Cc1cc(C(=O)c2cc(Cl)ccc2O)cn(-c2cc(Cl)cc(Cl)c2)c1=O | 93% | 32% | 34%
2 | CCc1ccc(CN2CCC(NC(=O)c3cc(-c4ccc(N(C)C)cc4)cs3)C2)cc1.O=C(O)C(F)(F)F (stereo not drawn) | 90% | 7% | 29%
3 | O=C(NCCCCN1CCC(c2ccc3c(c2OCCN2CCCC2)CCCC3)CC1)c1ccc(-c2ccc(C(F)(F)F)cc2)cc1 | 100% | 81% | 25%
4 | Cc1cc(Cl)c(S(=O)(=O)N2CCc3ccccc32)cc1OCC(=O)NC1CCCCC1 | 100% | 93% | 28%
5 | COc1ccc(CCOc2c(C)nc(N)nc2N)cc1OC.Cl | 96% | 22% | 66%
6 | CCn1cc2c3c(cc(C(=O)N[C@@H](Cc4ccccc4)[C@H](O)CNC4CCOCC4)cc31)N(C)S(=O)(=O)CC2 | 98% | 98% | 0%
7 | O=C(NCCCCN1CCC(c2ccc3c(c2OCc2ccncc2)CCCC3)CC1)c1ccc(-c2ccc(C(F)(F)F)cc2)cc1 | 100% | 92% | 96%
8 | COC(=O)c1sc2ccccc2c1NC(=O)c1ccc(C)c(C)c1 | 88% | 48% | 4%
9 | Br.COc1ccccc1CCCON1C(=N)N=C(N)NC1(C)C | 95% | 92% | 68%
10 | COc1ccccc1N1CCN(c2cccc(F)c2C#N)CC1 | 85% | 59% | 0%
11 | Cc1cc(C)n(-c2nc(Nc3cccc(C(F)(F)F)c3)nc(-n3nc(C)cc3C)n2)n1 | 99% | 88% | 0%
